Test results taken from PubChem BioAssay.
“And” between values parts separate entries of the source, which are not always exact repeats. Identical values can stand only once. Where a structure was tested more than once in an assay, its records may differ in their call. The source made the active and inactive calls. Rule as the data show it, unless noted: active = parasite load remaining mostly below about 12% (no sharp cut-off); inactive = mostly above about 10%.

Key:
[1] = P. berghei load reduction in hepatocytes – cell-based, HepG2, luciferase luminescence, HepG2 viability, primary screen (AID 624349);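 also: 100% = mean of DMSO negative control wells on the same plate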; conditions: P. berghei liver stage in HepG2, luciferase luminescence, concentration not given here; parasite load remaining: stronger effect = lower value; viability: measured here: HepG2 viability without parasites
[2] = viability loss with induced miR-34 in A549 – imaging, A549 dox-inducible miR-34, nuclei and caspase counts, primary screen (AID 1347080;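 active = compounds whose cell count with miR-34 switched on is under 0.7 times the count with it off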); conditions: A549 miR-34 inducible, Hoechst nuclei count, 48 h
[3] = MELAS cybrid and Rieske KO viability enhancers – cell-based, MELAS cybrids, Rieske KO mouse fibroblasts, CellTiter-Glo, primary screen (AID 1508586;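 active = mean z-score across replicates of 1.96 or higher in either the MELAS or the Rieske mutant cell line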;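 also: z relative to plate mean and SD of compound and empty wells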); conditions: low glucose
[4] = galactose survival enhancers in mitochondrial complex I cybrids – cell-based, galactose medium, ATP luminescence, primary screen (AID 1645843;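 active = z-score of at least 1.8 in each of two replicates, scored against plate mean and spread of sample wells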;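 also: positive z means more ATP and so rescue of galactose-driven cybrid death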); conditions: complex I mutant cybrid cells, 72 h, stronger effect = higher value
[5] = compounds altering viability of human ES cells (AID 493140; call rule not given here;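 also: cells exposed to compounds for four days before counting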); conditions: human embryonic stem cell survival screen; stronger effect = higher value
[6] = stronger effect = lower value, cell number ratio, induced over uninduced
[7] = measured here: relative caspase fold change +Dox/-Dox
[8] = measured here: total cells with miR-34 induction, stronger effect = lower value
[9] = measured here: total cells without miR-34 induction
[10] = MELAS cybrid survival, CellTiter-Glo 48 h, stronger effect = higher value
[11] = Rieske KO mouse fibroblast survival, CellTiter-Glo 72 h

SMILES | parasite load remaining [1] | viability [1] | fold change [2, 6] | fold change [2, 7] | cell count [2, 8] | cell count [2, 9] | z-score [3, 10] | z-score [3, 11] | z-score [4] | survival [5]
C[N+](C)(C)[C@@H](Cc1c[nH]c(=S)[nH]1)C(=O)[O-] | 52.4% (inactive) | 234% | 0.872 (inactive) | 1.27 | 9810 | 11300 | -0.462 (inactive) | -0.623 | 0.805 (inactive) | –
O=C(OC1CC2CC3C[C@@H](C1)N2CC3=O)c1c[nH]c2ccccc12 (stereo partly specified) | 57.9% (inactive) | 134% | 0.838 (inactive) | 1.48 | 8850 | 10600 | -0.0411 (inactive) | -0.329 | 1.09 (inactive) | –
CC(C)C[C@@H](NC(=O)[C@H](Cc1ccccc1)NC(=O)c1cnccn1)B(O)O | -0.325% (inactive) | 1% | 1.12 (inactive) | 1.54 | 1190 | 1060 | -1.11 (inactive) | 0.911 | -2.25 (inactive) | –
CC(C)C[C@H]1C(=O)N2CCC[C@H]2[C@]2(O)O[C@](NC(=O)[C@@H]3C=C4c5cccc6[nH]c(Br)c(c56)CC4N(C)C3)(C(C)C)C(=O)N12 (stereo partly specified) | 20.7% (inactive) and 22.3% (inactive) | 50% and 138% | 0.897 (inactive) and 0.925 (inactive) | 1.56 and 1.14 | 7190 and 8820 | 8020 and 9530 | -0.909 (inactive) | 0.597 | 0.045 (inactive) | –
COC(=O)c1ccccc1O | 53.2% (inactive) | 98% | 0.851 (inactive) | 1.32 | 10100 | 11800 | -0.407 (inactive) | -0.367 | 0.47 (inactive) | –
CCCCCCCCCCCCCCCC(=O)O[C@@H]1[C@@H](O)[C@@H](O)[C@@H](C(NC(=O)[C@@H]2C[C@@H](CCC)CN2C)C(C)Cl)O[C@@H]1SC (stereo partly specified) | 67.8% (inactive) | 204% | 0.867 (inactive) | 1.18 | 9340 | 10800 | 0.27 (inactive) | -0.444 | 0.11 (inactive) | –
CCC(=O)OC(OP(=O)(CCCCc1ccccc1)CC(=O)N1C[C@H](C2CCCCC2)C[C@H]1C(=O)O)C(C)C (stereo partly specified) | 49.8% (inactive) | 108% | 0.948 (inactive) | 2.49 | 10100 | 10700 | 0.354 (inactive) and -0.69 (inactive) | -0.176 and -1.17 | 0.59 (inactive) | –
CC(C)C[C@H](NC(=O)[C@@H](Cc1c[nH]c2ccccc12)NC(=O)[C@H](Cc1ccc(O)cc1)NC(=O)[C@H](CO)NC(=O)[C@H](Cc1c[nH]c2ccccc12)NC(=O)[C@H](Cc1cnc[nH]1)NC(=O)[C@@H]1CCC(=O)N1)C(=O)N[C@@H](CCCN=C(N)N)C(=O)N1CCC[C@H]1C(=O)NCC(N)=O | 20.9% (inactive) | 68.5% | 0.921 (inactive) | 1.16 | 9400 | 10200 | 0.161 (inactive) | -0.118 | 0.68 (inactive) | –
CC(C)C[C@H](NC(=O)[C@@H](COC(C)(C)C)NC(=O)[C@H](Cc1ccc(O)cc1)NC(=O)[C@H](CO)NC(=O)[C@H](Cc1c[nH]c2ccccc12)NC(=O)[C@H](Cc1cnc[nH]1)NC(=O)[C@@H]1CCC(=O)N1)C(=O)N[C@@H](CCCN=C(N)N)C(=O)N1CCC[C@H]1C(=O)NNC(N)=O | 53.9% (inactive) | 102% | 0.891 (inactive) | 1.53 | 10600 | 11900 | -0.533 (inactive) | -0.444 | 0.71 (inactive) | –
CC[C@]1(O)C[C@H]2CN(CCc3c([nH]c4ccccc34)[C@@](C(=O)OC)(c3cc4c(cc3OC)N(C)[C@H]3[C@@](O)(C(N)=O)[C@H](O)[C@]5(CC)C=CCN6CC[C@]43[C@@H]65)C2)C1 | 29.7% (inactive) | 79.5% | 1.02 (inactive) | 1.58 | 1810 | 1780 | -2.11 | 2.09 | -1.99 (inactive) | –
CC1/C=C/C=C/CC/C=C/C=C/C=C/C=C/C(O[C@@H]2O[C@H](C)[C@@H](O)[C@H](N)[C@@H]2O)CC(O)C(C(=O)O)C(O)CC(=O)CC(O)C(O)CCC(O)CC(O)CC(O)CC(=O)OC(C)C(C)C1O (stereo partly specified) | 90.8% (inactive) and 24.4% (inactive) | 111% and 90.5% | 0.86 (inactive) and 0.844 (inactive) | 1.56 and 1.28 | 9420 and 8760 | 11000 and 10400 | 2.26 (active) and 0.353 (inactive) | 0.0499 and 0.288 | 0.5 (inactive) | –
CO/N=C(\C(=O)N[C@@H]1C(=O)N2C(C(=O)[O-])=C(C[N+]3(C)CCCC3)CS[C@H]12)c1csc(N)n1 | 37.1% (inactive) | 100% | 0.872 (inactive) | 1.15 | 9480 | 10900 | -0.344 (inactive) | 0.0422 | 0.485 (inactive) | –
CO[C@@H]1[C@@H](OC(N)=O)[C@H](O)[C@H](Oc2ccc3c(O)c(NC(=O)c4ccc(O)c(CC=C(C)C)c4)c(=O)oc3c2C)OC1(C)C | 81.2% (inactive) | 108% | 0.831 (inactive) | 1.55 | 9200 | 11100 | 0.157 (inactive) | 0.871 | 1.12 (inactive) | –
CC1=C(CC(=O)O)c2cc(F)ccc2/C1=C/c1ccc(S(C)=O)cc1 (stereo unspecified) | 88.6% (inactive) and 52.4% (inactive) | 91.8% and 138% | 0.93 (inactive) | 1.38 | 9820 | 10600 | -0.379 (inactive) | -0.389 | 0.615 (inactive) | 19.2 (inactive)
CC1(C)C[C@H]1C(=O)N/C(=C\CCCCSC[C@@H](N)C(=O)O)C(=O)O | 23.2% (inactive) | 65% | 0.879 (inactive) | 0.978 | 9660 | 11000 | 0.461 (inactive) | 1.05 | 0.565 (inactive) | –
